# Laboratory results taken from the supplement of paper PMC4466140.
# Experiments:
# Assay in all cases: SPOT peptide array binding signal intensity (averaged, normalized) (arbitrary units (background-subtracted, floor 0; scale differs between SH3 domains)); higher = stronger binding of the SH3 domain to the peptide
# [1] = target: SpBzz1-D2
# In short: (§1)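 E. coli BL21(DE3) was used to express GST-fused SH3 domains from four yeast species, which were then purified on glutathione Sepharose. These were incubated at 10 μg/ml in TBS-based blocking buffer overnight at 4°C on cellulose membranes carrying synthetic 15-mer peptides, in which cysteines were replaced by serines. Binding signal is the replicate average of normalized, background-subtracted spot intensity, in arbitrary units that differ between domains.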
# [2] = target: SpCyk3
# In short: as §1
# [3] = target: SpHof1
# In short: as §1
# [4] = target: SpHof1-2
# In short: as §1
# [5] = target: SpHof1-3
# In short: as §1
# [6] = target: SpHse1
# In short: as §1
# [7] = target: SpLsb1
# In short: as §1
# [8] = target: SpLsb4
# In short: as §1
# [9] = target: SpMyo1
# In short: as §1
# [10] = target: SpNbp2
# In short: as §1
# [11] = target: SpPex13
# In short: as §1
# [12] = target: SpRvs167
# In short: as §1
# [13] = target: SpSla1-D1-D2
# In short: as §1
# [14] = target: SpSla1-D3
# In short: as §1
# [15] = target: AgAbp1
# In short: as §1
# [16] = target: AgBbc1
# In short: as §1
# [17] = target: AgBem1-D1
# In short: as §1
# [18] = target: AgBzz1-D1
# In short: as §1
# [19] = target: AgBzz1-D2
# In short: as §1
# [20] = target: AgCyk3
# In short: as §1
# [21] = target: AgFus1
# In short: as §1
# [22] = target: AgHof1
# In short: as §1
# [23] = target: AgHse1
# In short: as §1
# [24] = target: AgLsb1
# In short: as §1
# [25] = target: AgLsb4
# In short: as §1
# [26] = target: AgMyo5
# In short: as §1
# [27] = target: AgNbp2
# In short: as §1
# [28] = target: AgRvs167
# In short: as §1
# [29] = target: AgSho1
# In short: as §1
# [30] = target: AgSla1-D1-D2
# In short: as §1
# [31] = target: AgSla1-D3
# In short: as §1
# [32] = target: CaAbp1-D1
# In short: as §1
# [33] = target: CaAbp1-D2
# In short: as §1
# [34] = target: CaBbc1
# In short: as §1
# [35] = target: CaBem1-D1
# In short: as §1
# [36] = target: CaBzz1-D1
# In short: as §1
# [37] = target: CaBzz1-D2
# In short: as §1
# [38] = target: CaCyk3
# In short: as §1
# [39] = target: CaFus1
# In short: as §1
# [40] = target: CaHof1
# In short: as §1
# [41] = target: CaHse1
# In short: as §1
# [42] = target: CaLsb1
# In short: as §1
# [43] = target: CaLsb4
# In short: as §1
# [44] = target: CaMyo5
# In short: as §1
# [45] = target: CaNbp2
# In short: as §1
# [46] = target: CaRvs167
# In short: as §1
# [47] = target: CaRvs167-3
# In short: as §1
# [48] = target: CaSho1
# In short: as §1
# [49] = target: CaSla1-D1-D2
# In short: as §1
# [50] = target: CaSla1-D3
# In short: as §1
# [51] = target: ScAbp1
# In short: as §1
# [52] = target: ScBbc1
# In short: as §1
# [53] = target: ScBem1-D1
# In short: as §1
# [54] = target: ScBzz1-D1
# In short: as §1
# [55] = target: ScBzz1-D2
# In short: as §1
# [56] = target: ScCyk3
# In short: as §1
# [57] = target: ScFus1
# In short: as §1
# [58] = target: ScHof1
# In short: as §1
# [59] = target: ScHse1
# In short: as §1
# [60] = target: ScLsb1
# In short: as §1
# [61] = target: ScLsb2
# In short: as §1
# [62] = target: ScLsb3
# In short: as §1
# [63] = target: ScLsb4
# In short: as §1
# [64] = target: ScMyo3
# In short: as §1
# [65] = target: ScMyo5
# In short: as §1
# [66] = target: ScNbp2
# In short: as §1
# [67] = target: ScPex13
# In short: as §1
# [68] = target: ScRvs167
# In short: as §1
# [69] = target: ScSho1
# In short: as §1
# [70] = target: ScSla1-D1-D2
# In short: as §1
# [71] = target: ScSla1-D3
# In short: as §1
# [72] = target: SpAbp1-D1
# In short: as §1
# [73] = target: SpBbc1
# In short: as §1
# [74] = target: SpBzz1-D1
# In short: as §1
binder,measurement,setting,value
LTRRFPFLFPFDTRM,SPOT peptide array binding signal intensity,[1],≤ 0
same,SPOT peptide array binding signal intensity,[2],11.5
same,SPOT peptide array binding signal intensity,[3],72.5
same,SPOT peptide array binding signal intensity,[4],11.5
same,SPOT peptide array binding signal intensity,[5],1320
same,SPOT peptide array binding signal intensity,[6],1740
same,SPOT peptide array binding signal intensity,[7],≤ 0
same,SPOT peptide array binding signal intensity,[8],≤ 0
same,SPOT peptide array binding signal intensity,[9],7
same,SPOT peptide array binding signal intensity,[10],69
same,SPOT peptide array binding signal intensity,[11],14
same,SPOT peptide array binding signal intensity,[12],2.17
same,SPOT peptide array binding signal intensity,[13],2.5
same,SPOT peptide array binding signal intensity,[14],5
NVLRKILEIPLHSFS,SPOT peptide array binding signal intensity,[15],4
same,SPOT peptide array binding signal intensity,[16],≤ 0
same,SPOT peptide array binding signal intensity,[17],≤ 0
same,SPOT peptide array binding signal intensity,[18],5.5
same,SPOT peptide array binding signal intensity,[19],24.5
same,SPOT peptide array binding signal intensity,[20],≤ 0
same,SPOT peptide array binding signal intensity,[21],29.5
same,SPOT peptide array binding signal intensity,[22],≤ 0
same,SPOT peptide array binding signal intensity,[23],2570
same,SPOT peptide array binding signal intensity,[24],2
same,SPOT peptide array binding signal intensity,[25],16
same,SPOT peptide array binding signal intensity,[26],≤ 0
same,SPOT peptide array binding signal intensity,[27],≤ 0
same,SPOT peptide array binding signal intensity,[28],1
same,SPOT peptide array binding signal intensity,[29],≤ 0
same,SPOT peptide array binding signal intensity,[30],≤ 0
same,SPOT peptide array binding signal intensity,[31],2
same,SPOT peptide array binding signal intensity,[32],≤ 0
same,SPOT peptide array binding signal intensity,[33],≤ 0
same,SPOT peptide array binding signal intensity,[34],≤ 0
same,SPOT peptide array binding signal intensity,[35],≤ 0
same,SPOT peptide array binding signal intensity,[36],≤ 0
same,SPOT peptide array binding signal intensity,[37],≤ 0
same,SPOT peptide array binding signal intensity,[38],≤ 0
same,SPOT peptide array binding signal intensity,[39],1150
same,SPOT peptide array binding signal intensity,[40],≤ 0
same,SPOT peptide array binding signal intensity,[41],7
same,SPOT peptide array binding signal intensity,[42],6
same,SPOT peptide array binding signal intensity,[43],≤ 0
same,SPOT peptide array binding signal intensity,[44],≤ 0
same,SPOT peptide array binding signal intensity,[45],94.5
same,SPOT peptide array binding signal intensity,[46],≤ 0
same,SPOT peptide array binding signal intensity,[47],7.25
same,SPOT peptide array binding signal intensity,[48],75
same,SPOT peptide array binding signal intensity,[49],≤ 0
same,SPOT peptide array binding signal intensity,[50],≤ 0
same,SPOT peptide array binding signal intensity,[51],2
same,SPOT peptide array binding signal intensity,[52],≤ 0
same,SPOT peptide array binding signal intensity,[53],≤ 0
same,SPOT peptide array binding signal intensity,[54],12
same,SPOT peptide array binding signal intensity,[55],26
same,SPOT peptide array binding signal intensity,[56],31
same,SPOT peptide array binding signal intensity,[57],123
same,SPOT peptide array binding signal intensity,[58],≤ 0
same,SPOT peptide array binding signal intensity,[59],1780
same,SPOT peptide array binding signal intensity,[60],59.8
same,SPOT peptide array binding signal intensity,[61],≤ 0
same,SPOT peptide array binding signal intensity,[62],≤ 0
same,SPOT peptide array binding signal intensity,[63],≤ 0
same,SPOT peptide array binding signal intensity,[64],0.75
same,SPOT peptide array binding signal intensity,[65],≤ 0
same,SPOT peptide array binding signal intensity,[66],9.5
same,SPOT peptide array binding signal intensity,[67],≤ 0
same,SPOT peptide array binding signal intensity,[68],0.833
same,SPOT peptide array binding signal intensity,[69],120
same,SPOT peptide array binding signal intensity,[70],≤ 0
same,SPOT peptide array binding signal intensity,[71],≤ 0
same,SPOT peptide array binding signal intensity,[72],≤ 0
same,SPOT peptide array binding signal intensity,[73],38
same,SPOT peptide array binding signal intensity,[74],≤ 0
same,SPOT peptide array binding signal intensity,[1],≤ 0
same,SPOT peptide array binding signal intensity,[2],0.5
same,SPOT peptide array binding signal intensity,[3],2
same,SPOT peptide array binding signal intensity,[4],≤ 0
same,SPOT peptide array binding signal intensity,[5],591
same,SPOT peptide array binding signal intensity,[6],2430
same,SPOT peptide array binding signal intensity,[7],≤ 0
same,SPOT peptide array binding signal intensity,[8],≤ 0
same,SPOT peptide array binding signal intensity,[9],≤ 0
same,SPOT peptide array binding signal intensity,[10],32.5
same,SPOT peptide array binding signal intensity,[11],2
same,SPOT peptide array binding signal intensity,[12],≤ 0
same,SPOT peptide array binding signal intensity,[13],≤ 0
same,SPOT peptide array binding signal intensity,[14],≤ 0
